Assay results as given in publication PMC5540273 (PLoS ONE, 2017).

How the values were obtained:
Settings in all cases: concentration: 1 μM, replicates: in singlicate; n = 1
PKN1 = test system: PKN1
PKN2 = test system: PKN2
PLK1 = test system: PLK1
PLK2 = test system: PLK2
PLK3 = test system: PLK3
PLK4 = test system: PLK4
PRKCD = test system: PRKCD
PRKCE = test system: PRKCE
PRKCH = test system: PRKCH
PRKCI = test system: PRKCI
PRKCQ = test system: PRKCQ
PRKD1 = test system: PRKD1
PRKD2 = test system: PRKD2
PRKD3 = test system: PRKD3
PRKG1 = test system: PRKG1
PRKG2 = test system: PRKG2
PRKR = test system: T1, PRKR
T1 construct: gene EIF2AK2

PRKX = test system: PRKX
PRP4 = test system: PRP4
PYK2 = test system: T2, PYK2
T2 construct: gene PTK2B
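Note: KINOMEscan kinase panel screen.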

SMILES	%Inh (PKN1) [%]	%Inh (PKN2) [%]	%Inh (PLK1) [%]	%Inh (PLK2) [%]	%Inh (PLK3) [%]	%Inh (PLK4) [%]	%Inh (PRKCD) [%]	%Inh (PRKCE) [%]	%Inh (PRKCH) [%]	%Inh (PRKCI) [%]	%Inh (PRKCQ) [%]	%Inh (PRKD1) [%]	%Inh (PRKD2) [%]	%Inh (PRKD3) [%]	%Inh (PRKG1) [%]	%Inh (PRKG2) [%]	%Inh (PRKR) [%]	%Inh (PRKX) [%]	%Inh (PRP4) [%]	%Inh (PYK2) [%]
Cc1csc(-c2nc(Nc3ccncc3)c3ccccc3n2)n1 [GW869640]	0	23	51	40	31	24	21	37	0	30	5	69	78	71	2	12	33	0	0	0
COc1cc2ncn(-c3cc(OCC4CCCO4)c(C(N)=O)s3)c2cc1OC (stereo not shown) [GSK204607]	0	0	98.9	99.4	98.3	0	0	2	0	100	0	0	0	0	0	0	13	10	4	0
COc1ccc(Nc2nccc(-c3cccc(NC(=O)c4cc5cc(F)ccc5[nH]4)c3)n2)cc1 [GSK1229782]	0	0	24	0	0	4	42	43	20	32	12	10	11	24	10	0	10	46	66	21
O=C(Nc1ccccc1)Nc1cccc(Oc2ccc3nccn3n2)c1	0	0	33	0	0	0	16	0	0	21	10	0	7	0	4	0	0	0	26	60
COc1ccc(CNC(=O)NC2CCN(c3ccnc(Nc4cc(OC)c(OC)c(OC)c4)n3)C2)cc1 (stereo not shown) [GSK1379748]	0	0	0	0	0	19	0	14	0	30	0	0	0	0	0	11	14	17	43	0
Cc1ccc(C(=O)Nc2ccc(Nc3ccnc4cc(-c5ccccn5)ccc34)cc2O)cc1.Cl [GW440146]	0	0	0	0	0	10	0	0	24	5	6	17	0	18	0	0	0	9	12	1
Cc1cccc(-c2nc(C)cc(Nc3ccncc3)n2)n1 [GSK257997]	0	0	5	0	0	1	15	0	5	12	0	78	80	85	0	6	0	1	13	0
COC(=O)c1c(-c2ccccc2)c2cc(C(=O)O)ccc2c(=O)n1Cc1ccccc1	0	0	0	12	0	11	0	0	4	0	22	14	0	3	8	0	3	0	9	0
Cn1ccc2ncnc(Oc3ccc(NC(=O)Nc4ccccc4)cc3)c21	2	0	0	0	0	11	7	4	0	11	13	0	2	0	7	31	0	0	0	0
Cc1cccc(-c2cc(Nc3ccncc3)c3ccccc3n2)n1 [GSK223675]	46	0	1	0	0	2	0	0	0	17	0	91.1	96	100	0	0	0	16	19	14
O=C(Nc1n[nH]c2nc(-c3nccs3)c(Br)cc12)C1CC1 [SB-742251]	6	0	0	0	0	0	0	11	0	5	32	0	0	0	0	0	0	0	51	0
Cn1ccc2ncnc(Oc3ccc(Nc4nc5ccccc5[nH]4)cc3)c21	0	0	0	0	0	62	12	0	13	0	0	44	8	0	0	0	0	3	25	41
Cc1nnc(-c2ccc3occ(-c4ccc(S(C)=O)cc4)c3c2)[nH]1 (stereo not shown)	0	0	0	14	7	11	13	7	0	0	0	0	4	0	0	0	0	51	10	26
Cc1cccc(-c2nc(Nc3ccc4[nH]ncc4c3)c3ccccc3n2)n1 [GW857175]	10	0	11	12	15	8	11	0	0	33	27	99.8	99.9	98.1	0	2	0	0	13	0
Cc1cc(N2Cc3ccccc3C2)nc(Nc2ccc(S(=O)(=O)N3CCOCC3)cc2)n1.Cl [GSK1669917]	0	0	0	8	0	0	0	3	10	17	0	0	0	0	0	0	0	0	16	0
CC1=C(C(=O)Nc2cc3cn[nH]c3cc2F)C(c2ccc(C(F)(F)F)cc2)CC(=O)N1 (stereo not shown) [GSK429286]	56	0	0	0	0	0	0	0	0	19	28	22	4	0	30	0	0	87	7	10
Cc1cccc(-c2nc(Nc3ccncc3)c3ccccc3n2)n1 [GW855857]	0	0	6	0	0	0	29	0	0	32	0	86	99	69	7	0	2	0	17	4
O=S(=O)(c1ccc(-c2ccnc3[nH]ccc23)cc1)N1CCCC1 [GSK846226]	40	0	0	4	0	0	0	2	0	20	0	0	3	0	36	14	21	28	8	0
COc1ccc(Nc2nccc(NCCNC(=O)Nc3ccccc3F)n2)cc1 [GSK1379901]	16	0	0	0	0	0	0	19	19	23	0	0	83	0	8	0	1	5	14	8
Fc1cc(Cl)ccc1Nc1ccnc2cc(-c3ccc(CN4CCCCC4)o3)ccc12 [GW560116]	0	0	0	0	0	51	0	5	0	0	0	0	0	0	0	0	0	0	21	0
O=C(O)COc1ncnc2cc(-c3ccc4[nH]ncc4c3)sc12	30	19	2	18	12	15	19	10	0	3	41	0	0	25	17	0	0	41	0	0
Fc1cccc(COc2nnc(-c3ccc4c(c3)CCO4)o2)c1	0	0	0	9	11	12	12	0	0	0	22	0	1	0	0	0	0	0	8	10
COc1ccccc1-c1ccc2c(NC(=O)C3CC3)n[nH]c2n1 [SB-711239]	12	2	10	0	0	0	0	3	27	0	9	0	11	30	27	22	7	25	53	0
COC(=O)c1c(-c2ccccc2)c2cc(OC)ccc2c(=O)n1Cc1ccccc1	4	0	0	25	20	19	19	12	9	0	15	0	16	0	0	2	4	4	7	6
Cc1c(Cn2ccn3c(=O)cc(N4CCOCC4)nc23)cccc1C(F)(F)F [GSK2289044]	20	5	0	0	0	0	0	0	8	0	3	6	19	0	0	9	4	25	0	0
Cc1ccc(NC(=O)Nc2cc(C(C)(C)C)nn2-c2ccccc2)cc1 [GSK1014915]	53	0	0	0	0	0	0	0	5	28	0	7	0	18	11	0	0	57	1	4
Clc1cc(Cl)cc(Nc2ccnc(Nc3cc(Cl)cc(Cl)c3)n2)c1 [GSK175726]	31	0	0	3	1	78	7	13	22	15	0	0	12	0	0	12	14	10	6	19
C[C@@H]1CCCCN1c1cc(-c2ccc3c(N)n[nH]c3c2)nc(N)n1 [GSK2258759]	6	0	0	0	0	42	0	0	0	22	0	0	3	0	0	14	21	15	1	0
CCn1c(-c2ccccn2)nc2cnccc21 [SB-736398]	0	11	0	0	0	0	0	10	0	30	14	0	0	1	0	3	0	100	46	9
